Holding throughout (assay): yeast three-hybrid, YBZ-1, SC-Leu-His + 0.5 mM 3-AT, 4 days
Holding throughout (conditions): tags: N-Gal4 AD-HA kept; label: inside an RPR1-promoter hybrid RNA with tandem MS2 sites; ssRNA

One experiment has as its target PUM1 PUF domain R3-RRL (Homo sapiens, UniProt Q14671 828-1176, C935R;Q939L). Put shortly:
(§1)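 The interaction score is the logarithmic change in variant frequency from input to selection. It uses log2, with a pseudocount of 1 for absent variants, and frequencies came from PCR-amplified, Illumina-sequenced repeat regions. The libraries were Pumilio-1 PUF domains randomized at the three base-contacting residues per repeat, co-expressed with matching RNA elements in strain YBZ-1 (LexA–MS2 coat fusion, HIS3 reporter). Plating lasted four days on SC-Leu (input) or SC-Leu-His + 0.5 mM 3-AT (selection).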

The next experiment has as its target PUM1 PUF domain R3-FFG (Homo sapiens, UniProt Q14671 828-1176, C935F;R936F;Q939G). Put shortly: as §1
In another experiment the target is PUM1 PUF domain R3-LWV (Homo sapiens, UniProt Q14671 828-1176, C935L;R936W;Q939V). Summed up: as §1
The target of the next experiment is PUM1 PUF domain R3-RSV (Homo sapiens, UniProt Q14671 828-1176, C935R;R936S;Q939V). Summed up: as §1
For a further experiment, the target named is PUM1 PUF domain R7-GPK (Homo sapiens, UniProt Q14671 828-1176, S1079G;N1080P;E1083K). Put shortly: as §1
For the next experiment, the target named is PUM1 PUF domain R5-KFC (Homo sapiens, UniProt Q14671 828-1176, C1007K;R1008F;Q1011C). Summed up:
as §1

The target in the next experiment is PUM1 PUF domain R5-RRE (Homo sapiens, UniProt Q14671 828-1176, C1007R;Q1011E). Put shortly: as §1
A further experiment concerns the target PUM1 PUF domain R5-SKN (Homo sapiens, UniProt Q14671 828-1176, C1007S;R1008K;Q1011N). Put shortly: as §1

PUM1 PUF domain R5-RRE, sequence (Q14671 828-1176 C1007R/Q1011E): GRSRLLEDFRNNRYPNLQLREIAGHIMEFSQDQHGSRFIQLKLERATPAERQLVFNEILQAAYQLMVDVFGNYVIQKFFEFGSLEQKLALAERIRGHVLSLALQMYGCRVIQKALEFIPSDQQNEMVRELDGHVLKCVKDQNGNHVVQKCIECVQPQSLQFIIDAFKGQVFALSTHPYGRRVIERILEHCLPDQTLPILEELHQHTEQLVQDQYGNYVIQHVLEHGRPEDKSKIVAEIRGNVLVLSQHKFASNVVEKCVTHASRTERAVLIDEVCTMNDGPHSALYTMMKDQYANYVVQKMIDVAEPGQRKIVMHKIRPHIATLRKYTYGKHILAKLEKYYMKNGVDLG

Turning to “GGCUAGAACUAGUGGAUCCCCCGGCGCCCGGCGGCUCGAGCCCGGGUAAGUGUAAUUAGUCUGCAUGCCGCCGGGCGCCAUGCCUGCAGGUCGACUCUAGAAAACAUG”, the binding signal with PUM1 PUF domain R3-RRL was 3.07 log2 enrichment (interaction score); in the experiment with PUM1 PUF domain R3-FFG it was 3.8 log2 enrichment (interaction score); with PUM1 PUF domain R3-LWV it was 3.36 log2 enrichment (interaction score); with PUM1 PUF domain R3-RSV, 3.06 log2 enrichment (interaction score).

As for “GGCUAGAACUAGUGGAUCCCCCGGCGCCCGGCGGCUCGAGCCCGGGUAAGUUUAAAUAGUCUGCAUGCCGCCGGGCGCCAUGCCUGCAGGUCGACUCUAGAAAACAUG”, the binding signal with PUM1 PUF domain R7-GPK was 3.11 log2 enrichment (interaction score).

With “GGCUAGAACUAGUGGAUCCCCCGGCGCCCGGCGGCUCGAGCCCGGGUAAGUGUUAAUAGUCUGCAUGCCGCCGGGCGCCAUGCCUGCAGGUCGACUCUAGAAAACAUG”, the values for the binding signal with PUM1 PUF domain R5-KFC, with PUM1 PUF domain R5-RRE and with PUM1 PUF domain R5-SKN were 5.65 log2 enrichment (interaction score), 5.72 log2 enrichment (interaction score) and 2.59 log2 enrichment (interaction score), respectively.

Regarding “GGCUAGAACUAGUGGAUCCCCCGGCGCCCGGCGGCUCGAGCCCGGGUAAGUGUAAGUAGUCUGCAUGCCGCCGGGCGCCAUGCCUGCAGGUCGACUCUAGAAAACAUG”, the binding signal with PUM1 PUF domain R3-FFG was 7.59 log2 enrichment (interaction score); with PUM1 PUF domain R3-LWV, 4 log2 enrichment (interaction score).

For the origin of these results see PMC8384837, “Expanding the binding specificity for RNA recognition by a PUF domain”.
